Reference: the supplement of paper PMC8253809

Experiments:
Assay in all cases: growth inhibition (% activity, log2 RLU normalised to DMSO / staurosporine); higher = more growth inhibition
Details in all cases: 33 µM
DIPGX29 = tested on: DIPGX29 (H3.3 K27M diffuse intrinsic pontine glioma line)
Method in brief: (§1)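 Cells (pHGG lines and H9-derived neural stem cells) were plated on Geltrex-coated 384-well plates and exposed to approved drugs at a single final concentration of about 33 μM, in triplicate, for 7 days at 37 °C, 5% CO2. Log2-transformed CellTiter-Glo luminescence was normalised per plate to % activity between solvent and positive control wells, and the growth-inhibition value is the median over replicates.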

DIPGX37 = tested on: DIPGX37 (H3.3 K27M diffuse intrinsic pontine glioma line)
Method in brief: as §1

DIPGX7 = tested on: DIPGX7 (H3.3 K27M diffuse intrinsic pontine glioma line)
Method in brief: as §1

DIPGX9 = tested on: DIPGX9 (diffuse intrinsic pontine glioma line)
Method in brief: as §1

HGGX39 = tested on: HGGX39 (paediatric high-grade glioma line)
Method in brief: as §1

HGGX6 = tested on: HGGX6 (H3.3 G34R paediatric high-grade glioma line)
Method in brief: as §1

HNSC = tested on: HNSC
Method in brief: as §1

SUDIPGIV = tested on: SUDIPGIV (diffuse intrinsic pontine glioma line)
Method in brief: as §1

SUDIPGVI = tested on: SUDIPGVI (diffuse intrinsic pontine glioma line)
Method in brief: as §1

SUDIPGXIII = tested on: SUDIPGXIII (diffuse intrinsic pontine glioma line)
Method in brief: as §1

Structure (SMILES)	growth inhibition (DIPGX29) [%]	growth inhibition (DIPGX37) [%]	growth inhibition (DIPGX7) [%]	growth inhibition (DIPGX9) [%]	growth inhibition (HGGX39) [%]	growth inhibition (HGGX6) [%]	growth inhibition (HNSC) [%]	growth inhibition (SUDIPGIV) [%]	growth inhibition (SUDIPGVI) [%]	growth inhibition (SUDIPGXIII) [%]
Cc1cccc(C)c1OCC(C)N (stereo not given)	-3.9	-0.481	-1.91	-1.51	-0.858	-1.81	-4.52	-0.767	-2.5	0.823
CCOC(=O)[C@H](CCc1ccccc1)N[C@@H](C)C(=O)N1Cc2cc(OC)c(OC)cc2C[C@H]1C(=O)O	-2.18	-2.28	-0.52	-1.23	-1.86	-4.51	12.2	-0.334	-11	1.38
CC(C)c1nc(CN(C)C(=O)N[C@H](C(=O)N[C@@H](Cc2ccccc2)C[C@H](O)[C@H](Cc2ccccc2)NC(=O)OCc2cncs2)C(C)C)cs1	1.73	2.67	2.88	1.93	5.32	2.08	5.1	-1.31	-0.349	-0.136
Cc1nnc(C(C)C)n1C1C[C@H]2CC[C@@H](C1)N2CC[C@H](NC(=O)C1CCC(F)(F)CC1)c1ccccc1 (stereo in doubt)	0.752	1.42	6.87	1.45	1.14	-3.69	45.9	-0.251	-0.429	-1.27
CO[C@H]1/C=C/O[C@@]2(C)Oc3c(C)c(O)c4c(O)c(c(/C=N/N5CCN(C)CC5)c(O)c4c3C2=O)NC(=O)/C(C)=C\C=C\[C@H](C)[C@H](O)[C@@H](C)[C@@H](O)[C@@H](C)[C@H](OC(C)=O)[C@@H]1C	-0.241	-0.311	-0.321	-1.43	0.825	3.31	-3.9	-0.0069	-1.69	1.7
NC(=O)c1ncn([C@@H]2O[C@H](CO)[C@@H](O)[C@H]2O)c1O	0.0608	0.272	-0.185	-0.234	1.1	0.705	1.34	-0.809	-1.05	-0.893
Nc1ncn([C@H]2C[C@H](O)[C@@H](CO)O2)c(=O)n1	2.35	0.227	3.51	4.93	4.99	3.19	27.6	5.46	2.19	1.68
Cc1noc(NS(=O)(=O)c2ccc(N)cc2)c1C	-0.149	-0.401	-0.198	-0.0916	2.16	-1.61	29.4	-0.587	-0.478	-3.55
CNC(=O)CN(CCN(CCN(CC(=O)[O-])CC(=O)NC)CC(=O)[O-])CC(=O)[O-].[Gd+3]	-2.04	-0.306	-1.48	-2.31	-1.74	1.15	-6.04	-1.08	-1.67	0.753
COc1ccc(CC(C)NCC(O)c2ccc(O)c(NC=O)c2)cc1 (stereo not given)	-0.234	-0.809	0.814	0.302	3.66	0.0101	6.49	0.93	1.33	-1.79
NC(=O)N/N=C/c1ccc([N+](=O)[O-])o1	0.652	0.147	0.615	0.733	1.49	0.622	2.46	-1.17	1.04	-0.395
CN(C)CCCN1c2ccccc2Sc2ccc(C(F)(F)F)cc21	1.07	1.48	0.326	0.717	3.34	0.498	-0.762	2.79	0.329	-5.35
Cc1ncc([N+](=O)[O-])n1CC(O)CCl (stereo not given)	1.6	-0.696	3.64	1.89	2.83	1.22	6.21	1.59	4.35	0.346
Nc1ncn(C2OC(CO)C(O)C2O)c(=O)n1 (stereo not given)	3.4	-0.711	5.91	7.54	4.31	1.61	55.5	16.7	0.0997	-1.9
Cc1ccc(C(=O)c2ccc(CC(=O)O)n2C)cc1	-0.189	-0.055	0.146	0.57	0.449	-0.641	2.18	-4	1.82	-0.302
c1cc(CN2CCCNCCNCCCNCC2)ccc1CN1CCCNCCNCCCNCC1	1.86	3.43	1.65	2.55	4.18	5.37	11.8	12.5	5.04	3.18
Oc1ccc(OC2CCCCO2)cc1 (stereo not given)	-0.0269	0.922	1.6	1.43	2.89	2.46	-1.26	0.845	0.118	0.895
CC(=O)SCC(Cc1ccccc1)C(=O)NCC(=O)OCc1ccccc1 (stereo not given)	1.1	2.25	1.03	1.31	1.49	1.32	-1.4	-1.43	-1.57	-0.948
CC(C)NCC(O)c1ccc(O)c(O)c1 (stereo not given)	-3.68	-0.899	-1.64	-0.316	-1.58	0.187	-3.47	-0.959	-4.2	-0.909
NCCNCCNCCNCCN	1.8	3.32	2.9	2.04	2.02	3.41	4.1	5.08	4.87	0.192
Nc1nc(=O)[nH]cc1F	1.91	1.71	2.65	3.09	1.88	1.43	1.22	0.252	2.66	-3.23
CCCCCOC(=O)Nc1nc(=O)n([C@@H]2O[C@H](C)[C@@H](O)[C@H]2O)cc1F	-0.544	1.13	0.087	0.193	1.46	0.0555	-0.694	-0.463	0.998	1.54

Structure (SMILES)	growth inhibition (DIPGX29) [%]	growth inhibition (DIPGX37) [%]	growth inhibition (DIPGX7) [%]	growth inhibition (DIPGX9) [%]	growth inhibition (HGGX39) [%]	growth inhibition (HGGX6) [%]	growth inhibition (HNSC) [%]	growth inhibition (SUDIPGIV) [%]	growth inhibition (SUDIPGVI) [%]	growth inhibition (SUDIPGXIII) [%]
CCN(CC)CCNC(C(=O)OCCC(C)C)c1ccccc1 (stereo not given)	2	-0.0996	4.26	1.08	0.0597	0.247	74.6	1.14	-6.42	2.01
COCCCOc1cc(C[C@@H](C[C@H](N)[C@@H](O)C[C@H](C(=O)NCC(C)(C)C(N)=O)C(C)C)C(C)C)ccc1OC	2.63	-0.699	1.89	6.01	3.87	1.44	2.36	-3.1	2.75	0.132
COC(=O)[C@H](c1ccccc1Cl)N1CCc2sccc2C1	-1.33	-0.314	-0.551	-0.762	-0.681	-0.144	-2.08	-1.84	0.653	1.29
N=C(N)NC(=N)NCCc1ccccc1	2.55	2.09	2.16	3.4	3.43	1.66	13	3.22	7.27	2.1
Cc1c(C(=O)NN2CCCCC2)nn(-c2ccc(Cl)cc2Cl)c1-c1ccc(Cl)cc1	-2.71	-0.227	1.25	-0.743	-1.14	-2.08	11.7	-1.46	-7.47	3.18
O=C(Nc1cccc2c(=O)cc(-c3nnn[nH]3)oc12)c1ccc(OCCCCc2ccccc2)cc1	2.7	2.86	2.31	0.614	2.23	-2.27	52.4	2.11	1.62	2.22
CS(=O)(=O)Nc1ccc([N+](=O)[O-])cc1Oc1ccccc1	0.913	1.17	0.12	0.568	2.03	-1.72	27.3	-3.67	-1.3	-2.23
Nc1nc(=O)c2c([nH]1)NCC(CNc1ccc(C(=O)N[C@@H](CCC(=O)O)C(=O)O)cc1)N2C=O (stereo not given in full)	-0.552	0.652	-1.46	-0.907	-0.954	-0.876	0.438	-1.59	0.511	-0.342
CN(C)/N=N/c1[nH]cnc1C(N)=O	5.71	3.55	2.2	3.08	9.03	7.4	4.41	12.8	2.55	0.947
C=CCNC(N)=S	-0.199	0.393	-0.932	-0.168	1.56	1.43	-1.32	-1.24	-2.19	-0.232
O=C(O)CCc1nc(-c2ccccc2)c(-c2ccccc2)o1	-0.808	1.84	-1.35	-1.33	0.585	1.25	-2.45	-2.53	0.464	1.19
COCCOC(=O)C1=C(C)NC(C)=C(C(=O)OC(C)C)C1c1cccc([N+](=O)[O-])c1 (stereo not given)	-0.32	0.964	-0.466	0.313	1.43	-1.47	2.29	0.263	1.28	2.89
CCCC(=O)[O-].[Na+]	-1.17	-2.44	-0.966	0.792	0.723	0.649	-2.84	-1.12	0.269	0.879
CC(=O)Oc1ccc(C(c2ccc(OC(C)=O)cc2)c2ccccn2)cc1	2.78	3.71	5.33	8.29	20.8	3.52	4.99	18.7	3.8	5.98
CC(C)(C)CC(C)(C)c1ccc(OCCOCC[N+](C)(C)Cc2ccccc2)cc1	65.1	71.8	69	43.5	64.3	43.9	82.7	47.1	64.5	73.4
COc1ccccc1OCC(O)CO (stereo not given)	-3.06	-1.42	-2.23	-0.66	-1.85	-0.626	-6.5	-1.52	-1.52	1.23
Nc1nc(CC(=O)Nc2ccc(CCNC[C@H](O)c3ccccc3)cc2)cs1	0.527	0.899	-0.176	0.63	1.04	-0.0848	-1.35	-0.627	0.0605	0.226
Nc1cccc2c1CN(C1CCC(=O)NC1=O)C2=O (stereo not given)	0.182	0.237	4.3	2.15	4.65	4.94	4.5	1.6	2.41	-0.527
COC(=O)C1=C(C)NC(C)=C(C(=O)OCCN(C)Cc2ccccc2)C1c1cccc([N+](=O)[O-])c1 (stereo not given)	1.83	4.39	2.64	2.12	6.81	0.277	13	3.58	-1.74	2.92
CCCCC1C(=O)N(c2ccccc2)N(c2ccccc2)C1=O	-0.206	-1.51	-0.44	-1.82	-1.47	-2.46	0.0851	-3.3	-4.73	-0.592
CC(C)c1nc(N(C)S(C)(=O)=O)nc(-c2ccc(F)cc2)c1C=CC(O)CC(O)CC(=O)O (stereo not given)	7.07	-1.35	16.7	4.14	24.4	15.9	73.3	21.5	-6.26	17
